# Measured values reported in PubChem BioAssay.
# Activity calls are given as the source filed them. Unless noted, no rule for the calls is given here.
# What was measured:
# [1] = anti-His antibody binders, primary screen, artefact control for SMM control protein annotation, biochemical, small-molecule microarray, 635 nm fluorescence (AID 1128); details: anti-His Alexa647 antibody binding, higher = more signal;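 also: score merges feature fluorescence with signal-to-noise for each printed compound spot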
# [2] = system: Human papillomavirus type 1a E7 protein (residues 1-88); test: HPV1a E7 small-molecule binders, primary screen, biochemical, small-molecule microarray, residues 1-88, 635 nm (AID 1129); details: small-molecule microarray binding, fluorescence 635 nm; higher = more signal
# [3] = target: Focal adhesion kinase 1 (Homo sapiens) (UniProt Q05397); test: small-molecule microarray binders of FAK, primary screen, biochemical, 635/667 nm fluorescence, BSA, DTT (AID 1130); details: PTK2 binding, 635 nm fluorescence, higher = more signal;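 also: composite of spot emission at 667 nm and signal to noise over triplicate slides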
# Chain of Focal adhesion kinase 1 (Homo sapiens) (Q05397 whole entry, looked up): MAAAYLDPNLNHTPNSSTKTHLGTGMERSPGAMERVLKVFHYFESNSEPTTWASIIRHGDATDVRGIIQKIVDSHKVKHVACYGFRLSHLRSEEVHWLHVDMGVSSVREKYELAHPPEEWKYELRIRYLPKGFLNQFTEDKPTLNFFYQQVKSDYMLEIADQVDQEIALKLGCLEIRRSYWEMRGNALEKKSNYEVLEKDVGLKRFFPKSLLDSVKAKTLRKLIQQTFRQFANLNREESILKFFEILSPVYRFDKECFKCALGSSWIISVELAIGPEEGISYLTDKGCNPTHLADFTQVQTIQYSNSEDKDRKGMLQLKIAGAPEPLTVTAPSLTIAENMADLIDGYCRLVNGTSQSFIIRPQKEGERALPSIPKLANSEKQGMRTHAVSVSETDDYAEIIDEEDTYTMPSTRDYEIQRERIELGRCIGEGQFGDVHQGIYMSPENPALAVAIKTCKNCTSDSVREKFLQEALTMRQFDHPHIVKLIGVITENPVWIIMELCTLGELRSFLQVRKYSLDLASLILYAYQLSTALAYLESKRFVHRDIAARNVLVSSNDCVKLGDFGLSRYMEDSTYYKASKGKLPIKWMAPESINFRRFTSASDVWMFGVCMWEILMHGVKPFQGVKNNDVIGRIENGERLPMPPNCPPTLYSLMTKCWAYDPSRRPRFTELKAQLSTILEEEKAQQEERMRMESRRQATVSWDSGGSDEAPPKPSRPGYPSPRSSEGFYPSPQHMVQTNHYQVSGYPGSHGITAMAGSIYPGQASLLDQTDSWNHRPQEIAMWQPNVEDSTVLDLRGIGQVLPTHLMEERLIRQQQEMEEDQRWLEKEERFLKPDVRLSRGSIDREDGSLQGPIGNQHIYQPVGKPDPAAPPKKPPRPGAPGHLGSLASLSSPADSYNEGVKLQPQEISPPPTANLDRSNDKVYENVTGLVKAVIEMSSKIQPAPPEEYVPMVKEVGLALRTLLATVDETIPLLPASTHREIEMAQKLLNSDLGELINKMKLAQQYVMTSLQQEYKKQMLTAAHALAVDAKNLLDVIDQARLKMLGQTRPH
# [4] = system: Fibrinogen (Alexa647-labelled); test: fibrinogen binders on compound microarrays, profiling panel, artefact control for SMM control-protein annotation, biochemical, small-molecule microarray, 635/667 nm fluorescence (AID 1131); details: fibrinogen-A647 binding fluorescence, higher = more signal;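 also: z-score merges 667 nm fluorescence with per-spot signal-to-noise over triplicate slides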
# [5] = target: Follistatin (Homo sapiens) (UniProt P19883); test: follistatin binders on small-molecule microarrays, primary screen, biochemical, small-molecule microarray, 635/667 nm fluorescence (AID 1132); details: FST binding, 635 nm fluorescence, higher = more signal
# Chain of Follistatin (Homo sapiens) (P19883 whole entry, looked up): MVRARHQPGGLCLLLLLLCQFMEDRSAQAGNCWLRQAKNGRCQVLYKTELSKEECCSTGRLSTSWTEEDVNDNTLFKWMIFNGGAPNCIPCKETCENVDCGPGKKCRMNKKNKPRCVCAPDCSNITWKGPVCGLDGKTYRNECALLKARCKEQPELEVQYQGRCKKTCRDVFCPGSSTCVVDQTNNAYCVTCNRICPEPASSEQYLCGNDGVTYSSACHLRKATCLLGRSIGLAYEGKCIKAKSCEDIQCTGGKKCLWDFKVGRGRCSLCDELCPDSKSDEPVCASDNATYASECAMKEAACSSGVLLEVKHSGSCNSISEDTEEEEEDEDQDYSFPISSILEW
# [6] = target: Fibroblast growth factor 2 (Homo sapiens) (UniProt P09038); test: FGF2 binders on small-molecule microarrays, primary screen, biochemical, small-molecule microarray, 635/667 nm fluorescence (AID 1133); details: small-molecule microarray binding, FGF2, fluorescence 635/667; higher = more signal
# Chain of Fibroblast growth factor 2 (Homo sapiens) (P09038 whole entry, looked up): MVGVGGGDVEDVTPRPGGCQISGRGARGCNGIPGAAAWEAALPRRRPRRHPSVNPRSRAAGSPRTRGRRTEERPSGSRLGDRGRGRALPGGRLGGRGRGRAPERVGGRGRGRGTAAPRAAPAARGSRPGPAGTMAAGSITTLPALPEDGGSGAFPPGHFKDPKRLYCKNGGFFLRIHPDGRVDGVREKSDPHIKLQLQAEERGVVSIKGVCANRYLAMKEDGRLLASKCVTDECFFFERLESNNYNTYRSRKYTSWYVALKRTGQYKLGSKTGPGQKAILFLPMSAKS
# [7] = mitochondrial membrane potential change in A549 cells, profiling panel, cell-based, JC-1 fluorescence, basal, 24 h, 100 nL (AID 1138); details: higher = more signal;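 also: A549 lung adenocarcinoma cells under basal conditions with no added stimulus; test concentration not given here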
# Lefty1 = Lefty1 binders on small-molecule microarrays, primary screen, biochemical, small-molecule microarray, 635/667 nm fluorescence (AID 1139); details: small-molecule microarray binding, fluorescence 635/667; higher = more signal
# [8] = system: wheat germ agglutinin (Triticum aestivum), Alexa647-labelled; test: wheat germ agglutinin binders on compound microarrays, profiling panel, artefact control for SMM control-protein annotation, biochemical, small-molecule microarray, 635/667 nm fluorescence (AID 1140); details: WGA-A647 binding, 635 nm fluorescence, higher = more signal;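 also: score merges 667 nm feature emission with signal to noise over triplicate slides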
# [9] = target: Luciferin 4-monooxygenase (Photinus pyralis) (UniProt P08659); test: firefly luciferase enzyme inhibitors, primary screen, biochemical, luminescence, purified enzyme, 2006 set (AID 1141); details: SteadyGlo luminescence, 30 min, higher = more signal, called active from +8 up or from −8 down;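 also: cell-free assay with purified firefly luciferase at 100 ng per well in PBS; test concentration not given here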
# Chain of Luciferin 4-monooxygenase (Photinus pyralis) (P08659 whole entry, looked up): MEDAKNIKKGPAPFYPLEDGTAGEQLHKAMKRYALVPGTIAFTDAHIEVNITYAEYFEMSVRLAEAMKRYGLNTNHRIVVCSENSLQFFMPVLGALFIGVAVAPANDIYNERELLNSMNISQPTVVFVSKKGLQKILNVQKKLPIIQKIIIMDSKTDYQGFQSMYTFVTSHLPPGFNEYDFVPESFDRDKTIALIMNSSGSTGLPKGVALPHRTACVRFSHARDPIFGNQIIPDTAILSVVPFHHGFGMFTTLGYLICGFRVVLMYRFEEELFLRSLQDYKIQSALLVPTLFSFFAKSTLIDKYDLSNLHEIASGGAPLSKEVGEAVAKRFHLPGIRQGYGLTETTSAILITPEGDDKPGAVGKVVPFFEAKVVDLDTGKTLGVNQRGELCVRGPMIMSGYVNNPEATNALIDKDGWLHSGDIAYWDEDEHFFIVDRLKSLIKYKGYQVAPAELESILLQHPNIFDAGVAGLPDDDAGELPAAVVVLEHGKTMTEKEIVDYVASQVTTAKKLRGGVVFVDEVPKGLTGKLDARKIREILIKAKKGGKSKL
# [10] = system: Wnt5a (protein binding on small-molecule microarray); test: Wnt5a binders on small-molecule microarray, primary screen, biophysical, 635/667 nm fluorescence (AID 1142); details: 635 nm fluorescence, higher = more signal;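 also: fluorescence read at 667 nm with signal to noise per printed feature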
# [11] = cell viability in Huh7 cells, primary screen, cytotoxicity control for HCV replication inhibitor project, CellTiter-Glo luminescence, basal, 48 h (AID 1143); details: Huh7 HCV replicon, higher = more signal, called active from +8 up or from −8 down;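 also: Huh7 hepatoma cells carrying a hepatitis C replication reporter with no stimulus; test concentration not given here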
# [12] = P. aeruginosa biofilm formation inhibitors, primary screen, PAO1 strain, BacTiter-Glo luminescence, LB-PBS (AID 1144); details: 12 h, higher = more signal
# [13] = CREB reporter modulators without forskolin, primary screen, cell-based, PC12, CRE-LacZ reporter, unstimulated (AID 1145); details: no forskolin, luminescence, 4.5 h, higher = more signal, called active from +8 up or from −8 down
# [14] = CREB reporter modulators under forskolin, primary screen, cell-based, PC12, CRE-LacZ reporter, forskolin-stimulated (AID 1146); details: luminescence, 4.5 h, higher = more signal, called active from +8 up or from −8 down;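 also: PC12 cells with 6xCRE LacZ reporter stimulated by forskolin 10 µM; beta-galactosidase reporter signal reflecting CREB driven transcription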
# [15] = target: Streptavidin (Streptomyces avidinii) (UniProt P22629); test: streptavidin binders on small-molecule microarray, primary screen, artefact control for SMM compound annotation, biophysical, 635/667 nm fluorescence (AID 1147); details: streptavidin binding, higher = more signal;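 also: signal reflects streptavidin binding to arrayed compounds as a control protein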
# Chain of Streptavidin (Streptomyces avidinii) (P22629 whole entry, looked up): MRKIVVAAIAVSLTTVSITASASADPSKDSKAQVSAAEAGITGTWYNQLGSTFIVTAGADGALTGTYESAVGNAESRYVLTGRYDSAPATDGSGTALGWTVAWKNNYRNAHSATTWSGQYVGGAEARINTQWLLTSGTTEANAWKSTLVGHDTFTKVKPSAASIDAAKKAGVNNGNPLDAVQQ
# [16] = small-molecule binders of probe aInhba, primary screen, biochemical, small-molecule microarray, 635/667 nm fluorescence (AID 1148); details: higher = more signal;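 also: score merges 667nm spot fluorescence with signal-to-noise for antibody binding to printed compounds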
# Torsin-1A (Homo sapiens) [17] = target: Torsin-1A (Homo sapiens) (UniProt O14656); test: torsin A binders from cell lysate, primary screen, small-molecule microarray, wild-type, 635/667 nm (AID 1149); details: COS7 hTOR1A-WT lysate, 635 nm fluorescence, higher = more signal
# Chain of Torsin-1A (Homo sapiens) (O14656 whole entry, looked up): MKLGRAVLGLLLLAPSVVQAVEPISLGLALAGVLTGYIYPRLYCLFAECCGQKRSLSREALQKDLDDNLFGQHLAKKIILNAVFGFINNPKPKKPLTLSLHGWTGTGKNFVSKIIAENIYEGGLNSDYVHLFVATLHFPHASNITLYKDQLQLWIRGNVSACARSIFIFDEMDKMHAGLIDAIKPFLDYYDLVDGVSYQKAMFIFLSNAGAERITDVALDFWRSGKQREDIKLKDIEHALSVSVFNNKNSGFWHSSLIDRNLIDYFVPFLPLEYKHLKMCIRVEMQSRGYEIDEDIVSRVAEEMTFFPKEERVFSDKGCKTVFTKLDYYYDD
# Torsin-1A (Homo sapiens) [18] = target: Torsin-1A (Homo sapiens) (UniProt O14656); test: small-molecule binders of mutant TOR1A in lysate, primary screen, cell lysate, small-molecule microarray, COS7 lysate, 635/667 nm fluorescence (AID 1150); details: COS7 hTOR1A mutant lysate, 635 nm fluorescence, higher = more signal;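 also: score pools 667 nm emission and signal to noise measuring lysate protein binding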
# [19] = system: Sonic hedgehog protein (Shh); test: small-molecule binders of Shh protein, primary screen, biochemical, small-molecule microarray, 635/667 nm fluorescence (AID 1151); details: small-molecule microarray binding, 635 nm fluorescence; higher = more signal;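 also: Shh protein binding to compounds spotted on small-molecule microarray slides; score combines spot fluorescence intensity with signal-to-noise across triplicate slides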
Structure (SMILES),composite z-score [1],composite z-score [2],composite z-score [3],composite z-score [4],composite z-score [5],composite z-score [6],z-score [7],composite z-score (Lefty1),composite z-score [8],z-score [9],composite z-score [10],z-score [11],z-score [12],z-score [13],z-score [14],composite z-score [15],composite z-score [16],composite z-score (Torsin-1A (Homo sapiens) [17]),composite z-score (Torsin-1A (Homo sapiens) [18]),composite z-score [19]
[N-]=[N+]=Nc1ccccc1C[C@@]1(C(N)=O)N=C(c2ccc(OCCCO)cc2)O[C@@H]1c1ccccc1,0.42,1.02,0.645,-0.367,0.283,-0.403,-0.971,-1.27,0.402,-3.86 (inactive),0.0445,-4.04 (inactive),-0.616 (inactive),0.377 (inactive),-1.39 (inactive),1.08,0.0561,0.296,0.355,-0.714
O=C1C2=CC[C@H]3C(=O)N(Cc4ccc5c(c4)OCO5)C(=O)[C@H]3[C@H]2[C@H](O)[C@@H]2O[C@H]12,1.06,0.383,0.009,0.459,0.281,0.597,0.738,0.408,-0.0306,-0.272 (inactive),-0.0194,0.279 (inactive),-0.0992 (inactive),-0.385 (inactive),-0.454 (inactive),0.57,-0.0933,0.475,0.677,0.495
O=C(CS)NCCCCCNC(=O)[C@H]1C[C@H]2C(=O)N3CCC[C@H]3C(=O)N2[C@H]1c1cccc(OCCO)c1,3.13,1.11,2.11,0.65,1.45,1.92,0.509,1.65,0.777,-1.22 (inactive),0.76,0.0319 (inactive),0.162 (inactive),-0.126 (inactive),0.899 (inactive),0.0654,-0.016,0.581,0.751,1.99
O=C(CS)NCCCCCNC(=O)[C@@H]1C[C@@H]2C(=O)N[C@@H](Cc3ccccc3)C(=O)N2[C@@H]1c1ccc(O)cc1,2.33,1.21,0.661,-0.0141,1.31,1.29,-0.208,0.233,0.304,-3.79 (inactive),0.835,-0.0984 (inactive),-0.616 (inactive),0.692 (inactive),-0.981 (inactive),-0.859,-0.128,0.489,0.845,0.981
O=C(NN=C1C[C@@H](O)[C@@H](O)[C@@H]2[C@@H]3C(=O)N(c4cccc(Oc5ccccc5)c4)C(=O)[C@@H]3CC[C@@H]12)OCc1ccccc1,-0.0621,0.0508,0.0623,0.81,-0.0636,-0.0953,-0.0675,0.211,0.764,0.663 (inactive),-0.0255,-0.033 (inactive),-0.0198 (inactive),1.6 (inactive),-0.227 (inactive),0.504,-0.183,0.212,0.31,-0.376
COc1ccc(OC[C@H]2Cc3c(-c4ccccc4)nc4c(c3CO2)CN(CCOc2ccccc2)CC4)cc1,1.78,0.928,0.169,0.811,0.923,0.596,0.774,1.25,0.387,-0.356 (inactive),0.133,-3.41 (inactive),-1.27 (inactive),5.99 (inactive),-1.02 (inactive),0.633,0.109,0.086,0.534,1.37
O=C1O[C@@H](c2ccccc2)[C@@H](c2ccccc2)N2[C@@H](c3ccc(O)cc3)[C@]3(C(=O)Nc4ccccc43)[C@@H](C(=O)O)[C@H]12,3.02,1.2,0.49,0.508,-0.167,-0.352,-0.517,-0.351,0.547,-0.0041 (inactive),-0.0286,-4.36 (inactive),0.0547 (inactive),0.568 (inactive),0.532 (inactive),0.0078,0.0442,0.509,0.548,-0.192
COc1ccc(COC(=O)NN=C2C[C@@H](O)[C@@H](O)[C@@H]3[C@@H]4C(=O)N(Cc5ccc6c(c5)OCO6)C(=O)[C@@H]4CC[C@@H]23)cc1,-0.272,-0.568,0.256,0.144,-0.989,-0.922,0.982,-0.86,0.247,-0.283 (inactive),0.0183,-0.797 (inactive),0.786 (inactive),1.61 (inactive),-0.41 (inactive),1.09,0.0028,-1.15,-0.686,-1.07
COC(=O)CC=C[C@@H](C)[C@@H](C=NO[C@H](C)c1cn([C@@H]2COC[C@H]2O)nn1)OC,1.19,0.695,-0.0208,-0.0974,0.341,0.796,0.014,0.645,-0.116,-0.287 (inactive),0.0282,0.324 (inactive),-1.66 (inactive),0.518 (inactive),-0.0094 (inactive),0.521,-0.159,0.73,0.863,0.76
CO[C@H]([C@@H](C)[C@H](OC)c1ccccc1)[C@H](C)[C@@H](OC)[C@H](C)C(C)=O,1,-0.744,0.27,-0.464,-0.304,0.0135,1.1,0.128,-0.496,-1.87 (inactive),-0.183,0.0807 (inactive),0.185 (inactive),-0.98 (inactive),-0.358 (inactive),-0.554,0.809,-0.225,-0.327,0.497
